From PubChem BioAssay (NCATS)
Results filed as inconclusive are left out. Active and inactive are the calls of the source. Calls come from the whole dose curve; as a rule, active = well fitted cell-killing curve with a large enough effect; inconclusive = small, poorly fitted or top-dose-only effect; inactive = flat fitted curve, though single readings scatter.

Test: Quantitative highthroughput screen to assess conditional lethalithy of P12 Ichikawa cells grown in RPMI1640 with dialyzed fetal bovine serum (RPMI+ds) (AID 1963880); note: nearly all actives have a fitted effect of over 35% in size;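 for viability: 100% = DMSO wells and 0% = empty wells on each plate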
Conditions: ATP luminescence, 48 h; Potency: P12-Ichikawa viability; series mostly up to 45.8 µM; viability: at the top concentration
Procedure, shortened: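 Each medium arm—HPLM with 10% dialyzed FBS, or RPMI1640 with 5 mM glucose and 10% untreated or dialyzed FBS—was screened against an 11-point, 3-fold compound titration for 48 h at 37 °C, with CellTiter-Glo luminescence as endpoint.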
Potency is the fitted concentration of half-maximal effect.

Structure (SMILES)	Potency	viability
Oc1ccc(-c2nc(-c3ccc(F)cc3)c(-c3ccncc3)[nH]2)cc1	13.2 µM (active)	
Cc1c(C(=O)Nc2ccc(N3C[C@@H](C)O[C@@H](C)C3)nc2)cccc1-c1ccc(OC(F)(F)F)cc1	4.18 µM (active)	
CC(C)NCC(O)c1ccc(NS(C)(=O)=O)cc1 (configuration not stated)		107% (inactive)
COc1ccc(C2CNC(=O)C2)cc1OC1CCCC1 (configuration not stated)		99.1% (inactive)
Cc1cccc(-c2[nH]c(C(C)(C)C)nc2-c2ccc3nccnc3c2)n1		93.8% (inactive)
CCn1c(-c2nonc2N)nc2cncc(CNC3CCNCC3)c21	18.7 µM (active)	
Cc1ncc([N+](=O)[O-])n1CCO		105% (inactive)
C=C(C)[C@@H]1CC[C@]2(C)CC[C@]3(C)[C@H](CC[C@@H]4[C@@]5(C)CC[C@H](O)C(C)(C)[C@H]5CC[C@]43C)[C@@H]12		103% (inactive)
C[Se]CCC(N)C(=O)O (configuration not stated)		101% [at 92.2 µM] (inactive)
COc1ccc2c(c1)c(CC(=O)OCC(=O)O)c(C)n2C(=O)c1ccc(Cl)cc1		98.9% (inactive)
O=c1cc(N2CCOCC2)oc2c(-c3cccc4c3sc3ccccc34)cccc12		94.2% (inactive)
COc1cc2ncnc(Nc3ccc(F)c(Cl)c3)c2cc1OCCCN1CCOCC1		90.4% [at 92.2 µM] (inactive)
CC(C)[C@H](N)C(=O)OCCOCn1cnc2c(=O)[nH]c(N)nc21		104% (inactive)
COc1cc2ncnc(Nc3cccc(Br)c3)c2cc1OC		96.7% (inactive)
NS(=O)(=O)c1cccc2c1C(=O)c1cccc(O)c1C2=O	26.4 µM (active)	
Cn1cc(C[C@@H](N)C(=O)O)c2ccccc21		102% [at 23.2 µM] (inactive)
CCCn1c(=O)c2[nH]c(C34CC5CC3C[C@@H](C5)C4)nc2n(CCC)c1=O		96.1% (inactive)
CC(C)(OCc1nn(Cc2ccccc2)c2ccccc12)C(=O)O		98.6% (inactive)
CC(C(=O)O)c1ccc2c(c1)CC(=O)c1ccccc1S2 (configuration not stated)	10.5 µM (active)	
O=c1cc(-c2cccc3c2Sc2ccccc2S3)oc(N2CCOCC2)c1		93.8% (inactive)
COc1cc2c(Nc3ccc(Cl)c(Cl)c3F)ncnc2cc1OCC1C[C@@H]2CN(C)C[C@@H]2C1 (some centres not stated)	23.4 µM (active)	
CN(C)c1nc(N(C)C)nc(N(C)C)n1		103% (inactive)
C[C@H](CCC(=O)O)[C@H]1CCC2C3C[C@H](O)[C@@H]4C[C@H](O)CC[C@]4(C)C3CC[C@@]21C (some centres not stated)		99.1% (inactive)
CCN(CC)CCNC(=O)c1ccc2nc(-c3ccccc3)c(-c3ccc(CN4CCC(n5c(=O)[nH]c6ccccc65)CC4)cc3)nc2c1	2.64 µM (active)	
Oc1cc2c(cc1O)C1c3ccc(O)c(O)c3OCC1(O)C2 (configuration not stated)		104% (inactive)
COc1cc(NS(=O)(=O)c2ccc(N)cc2)nc(OC)n1		96.4% (inactive)
CCc1cc(C(N)=S)ccn1	8.33 µM (active)	
